# Assay outcomes from PubChem BioAssay.
# Cruzain inh noDet: inhibitors of Trypanosoma cruzi cruzain without detergent. P25779. purified cruzain, Z-FR-AMC fluorescence, no detergent. Potency, µM, without a hit: max response, negative = inhibition, most hits filed as inhibitors. actives 2.3% (n = 200,000). AID 1476;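 also: plate controls were enzyme without inhibitor for no effect and buffer without enzyme for full effect; nearly all actives have a fitted effect of over 40% in size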
# Target sequence (P25779 123-467 limits assumed): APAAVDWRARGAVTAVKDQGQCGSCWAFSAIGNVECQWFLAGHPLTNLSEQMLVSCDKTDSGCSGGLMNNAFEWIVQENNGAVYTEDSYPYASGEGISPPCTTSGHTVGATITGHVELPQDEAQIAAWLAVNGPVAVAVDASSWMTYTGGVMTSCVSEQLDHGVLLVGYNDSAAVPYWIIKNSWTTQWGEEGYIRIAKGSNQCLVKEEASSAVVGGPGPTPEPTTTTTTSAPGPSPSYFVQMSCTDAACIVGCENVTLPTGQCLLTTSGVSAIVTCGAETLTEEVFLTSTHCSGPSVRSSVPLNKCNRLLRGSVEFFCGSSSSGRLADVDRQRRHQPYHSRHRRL
#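 Detergent-free condition (0.00005% Triton X-100) in acetate buffer pH 5.5 with DTT. 1.5 nM enzyme and compound were pre-mixed 15 min, then 2 uM Z-FR-AMC substrate added; reaction progress from fluorescence change between first and third reads (60 s).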
# Cruzain Triton: blocks cruzain activity in presence of Triton detergent; purified cruzain, Z-FR-AMC fluorescence, 0.01% Triton; Potency, µM, for the others: max response, negative = inhibition, usual class: inhibitors; actives 0.43% (n = 200,000); AID 1478;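 also: plate controls were neutral wells for no effect and buffer without enzyme for full effect; nearly all actives have a fitted effect of over 40% in size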
#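 Detergent-containing arm of a paired screen for aggregation-based inhibition: 0.01% Triton X-100 present. Cruzain at 1.5 nM cleaved 2 uM Z-FR-AMC at pH 5.5 with 5 mM DTT; AMC fluorescence gain over 60 s measured activity.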
# * hit, by the source's call; ? = inconclusive. Hits are enriched below; roughly 2.4% of the tested compounds scored in any of these assays. Calls follow the shape of the dose curve; as a rule, active = well fitted curve in the direction sought with a large enough effect; inconclusive = small, poorly fitted or top-dose-only effect, or another doubt; inactive = no such curve, though single readings can be large; an effect the other way counts as inactive or inconclusive. Potency is read from the fitted curve at half-maximal effect.
SMILES,Cruzain inh noDet,Cruzain Triton
Clc1cccc(/C=N/Nc2nc(Cl)nc3ccccc23)c1,?,-10%
Cc1ccc(-c2cn(-c3ccc(Cl)cc3)c(S(=O)(=O)CC(=O)Nc3ccccc3)n2)cc1,16µM*,-18%
CCOC(=O)/C(=C\Nc1ccccc1C(F)(F)F)Sc1ncc(C(F)(F)F)cc1Cl,?,-3%
COc1ccc(NC(=O)C2CCN(S(=O)(=O)c3c(C)noc3/C=C/c3cccs3)CC2)cc1,-10%,-2%
Cc1ccc(NC(=O)Cn2c(=O)oc3cc(S(=O)(=O)N4CCCCCC4)ccc32)cc1Cl,-8%,0%
C/C(=N/NC(=O)c1cccs1)c1ccc(NC(=O)COc2ccc(Cl)cc2Cl)cc1,?,-7%
Cc1ccc(CCNC(=O)c2ccc3c(c2)N(Cc2cccc(C)c2)C(=O)c2ccccc2S3(=O)=O)cc1,?,0%
CCOc1cc(/C=N/NC(N)=S)cc(Br)c1OCc1ccccc1C,1µM*,3.2µM*
O=C(C1COc2ccccc2O1)N1CCN(c2nc3ccc(F)cc3s2)CC1 (stereo not given),-23%,-16%
COc1cc(OC)c2c(-c3cccc(-c4ccc(C(C)=O)cc4)c3)cc(=O)oc2c1,?,4%
O=C(Cn1c(=O)n(Cc2nc(-c3ccccc3)no2)c(=O)c2cc3c(cc21)OCO3)Nc1ccccc1,?,-4%
Nc1ccc(N2CCCCCC2)cc1,32µM*,-9%
COCCNC(=O)Nc1cc(C(=O)NCc2ccc(C(C)C)cc2)ccc1N1CCCC1,?,-7%
CCOC(=O)c1c(NC(=O)Cn2nc([N+](=O)[O-])c(Br)c2C)sc2c1CCC(C)C2 (stereo not given),13µM*,-4%
CCOC(=O)c1ccc2c(c1)N(Cc1cccc([N+](=O)[O-])c1)C(=O)c1ccccc1S2,-9%,-3%
COC(=O)c1ccc(C23CC4(C2)[C@H](CN(Cc2ccc(-c5ccccc5)cc2)[C@@H]4c2ccccc2)C3c2ccccc2)cc1 (stereo not given in full),7.9µM*,2%
O=c1nc(Nc2ccccc2)sc2ccc([N+](=O)[O-])cc12,10µM*,-3%
COc1ccc(/C=C/C(=O)NCC(=O)N/N=C/c2cc(Br)ccc2OCc2ccccc2)cc1,6.3µM*,3%
O=C(OCc1ccco1)c1ccc2c(c1)N(Cc1cccc(F)c1)C(=O)c1ccccc1S2,?,-3%
CN1CCN(c2ccc(NC(=O)CSc3ccccc3)cc2F)CC1,-1%,-1%
CCCn1c2ccccc2c2nnc(SC(CC)C(=O)Nc3sc4c(c3C#N)CCCC4)nc21 (stereo not given),10µM*,0%
COc1ccc2nc(NC(=O)c3ccc(S(=O)(=O)N4CCCC(C)C4)cc3)sc2c1 (stereo not given),-9%,-1%
Cc1cccc(C)c1OCC(=O)N=Nc1c(O)[nH]c2ccc(Br)cc12,-23%,2%
O=C(Cc1sc(-c2ccccc2Cl)nc1-c1ccccc1)Nc1ccccc1,13µM*,7%
O=C(CN1CCc2ccccc21)NCc1ccc2c(c1)OCO2,-4%,-2%
SMILES,Cruzain inh noDet,Cruzain Triton
CC(C)c1ccc(NC(=O)Cn2nnc(C(=O)NCc3cccs3)c2N)cc1,-7%,0%
Clc1nc(Nc2ccccc2)nc(Nc2ccccc2)n1,-8%,-6%
CCN(CC)CCCNC(=O)c1nn(C)c2c1CSc1ccccc1-2,-14%,-2%
Cc1ccc(Cl)cc1N(C)C(=O)c1noc2c1CCCCC2,-12%,-6%
Cc1c(Cl)ccc2sc(NC(=O)CN3C(=O)c4ccccc4C3=O)nc12,10µM*,0%
CCCC(=O)Oc1c(Sc2ccc(Cl)cc2)c(C)nn1-c1ccccc1,2%,-4%
CC(=O)C1=C(c2ccccc2)N(C(C)=O)n2c(nnc2C2CCCCC2)S1,6%,-3%
O=[N+]([O-])c1cc(S(=O)(=O)N2CCCC2)ccc1N/N=C/c1cccnc1,7%,-2%
COc1cc(NC(=O)CSc2nc(C)c(C)c(C)n2)c(C)cc1[N+](=O)[O-],5%,-2%
N#C/C(=C\c1cc([N+](=O)[O-])c(N2CCCCC2)cc1N1CCCCC1)c1nn(-c2ccccc2)c(N)c1C#N,7.9µM*,5%
Cc1cc(C)nc(Nc2ccc(N3CCOCC3)cc2)n1,?,0%
COc1ccc(N=Cc2c(O)n(-c3cccc(C)n3)c(=O)c3ccccc23)cc1,?,-9%
CCOC(=O)c1sc(NC(=O)CSc2nc3c(c(=O)n2-c2ccc(C)cc2)SCC3)c(C(=O)OCC)c1C,6.3µM*,-8%
COc1cccc(NC(=O)CSc2nnc(COc3ccc(Cl)cc3)o2)c1,?,-5%
Cc1ccc(Cl)cc1NC(=O)Cn1c(=O)n(Cc2ccc(C(=O)NCc3ccc4c(c3)OCO4)cc2)c(=O)c2ccccc21,-22%,-2%
O=C(NC(=S)Nc1nc(-c2ccc(Br)cc2)cs1)c1cccnc1,4µM*,4%
Cc1cccc(Nc2nc(N)c([N+](=O)[O-])c(N3CCC(C)CC3)n2)c1,3%,-8%
